Activity calls are given as the source filed them. Unless noted, the rule behind the calls is not given here.
What was measured:
[1] = system: Wnt5a (protein binding on small-molecule microarray); assay: small molecules binding Wnt5a protein – biophysical, small-molecule microarray, 635/667 nm fluorescence, primary screen (AID 1142); details: 635 nm fluorescence, higher = more signal;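 note: fluorescence read at 667 nm with signal to noise per printed feature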
[2] = ATP-based viability of Huh7 replicon cells – cell-based, CellTiter-Glo luminescence, basal, 48 h, cytotoxicity control for HCV replication inhibitor project, primary screen (AID 1143); details: higher = more signal, called active from +8 up or from −8 down;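 note: Huh7 hepatoma cells carrying a hepatitis C replication reporter with no stimulus; test concentration not given here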
[3] = Pseudomonas biofilm growth suppression – PAO1 strain, BacTiter-Glo luminescence, LB-PBS, primary screen (AID 1144); details: P. aeruginosa PAO1 biofilm, 12 h, higher = more signal
[4] = basal CRE-LacZ reporter activity in PC12 – cell-based, unstimulated, primary screen (AID 1145); details: no forskolin, luminescence, 4.5 h, higher = more signal, called active from +8 up or from −8 down
[5] = forskolin-driven CRE-LacZ activity in PC12 – cell-based, CRE-LacZ reporter, forskolin-stimulated, primary screen (AID 1146); details: luminescence, 4.5 h, higher = more signal, called active from +8 up or from −8 down;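 note: PC12 cells with 6xCRE LacZ reporter stimulated by forskolin 10 µM; beta-galactosidase reporter signal reflecting CREB driven transcription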
[6] = target: Streptavidin (Streptomyces avidinii) (UniProt P22629); assay: compounds binding control protein streptavidin – biophysical, small-molecule microarray, 635/667 nm fluorescence, artefact control for SMM compound annotation, primary screen (AID 1147); details: higher = more signal;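 note: signal reflects streptavidin binding to arrayed compounds as a control protein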
Streptavidin (Streptomyces avidinii), sequence (P22629 whole entry, looked up): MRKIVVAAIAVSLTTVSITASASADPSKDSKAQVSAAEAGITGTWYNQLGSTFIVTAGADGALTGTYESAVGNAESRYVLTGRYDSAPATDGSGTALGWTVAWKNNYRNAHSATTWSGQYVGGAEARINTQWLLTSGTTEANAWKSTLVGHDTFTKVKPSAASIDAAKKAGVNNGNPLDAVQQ

[7] = probe aInhba binding on compound microarray – biochemical, small-molecule microarray, 635/667 nm fluorescence, primary screen (AID 1148); details: higher = more signal;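 note: score merges 667nm spot fluorescence with signal-to-noise for antibody binding to printed compounds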
[8] = target: Torsin-1A (Homo sapiens) (UniProt O14656); assay: TOR1A wild-type binding on microarray – cell lysate, small-molecule microarray, lysate, 635/667 nm, primary screen (AID 1149); details: COS7 hTOR1A-WT lysate, 635 nm fluorescence, higher = more signal
Torsin-1A (Homo sapiens), sequence (O14656 whole entry, looked up): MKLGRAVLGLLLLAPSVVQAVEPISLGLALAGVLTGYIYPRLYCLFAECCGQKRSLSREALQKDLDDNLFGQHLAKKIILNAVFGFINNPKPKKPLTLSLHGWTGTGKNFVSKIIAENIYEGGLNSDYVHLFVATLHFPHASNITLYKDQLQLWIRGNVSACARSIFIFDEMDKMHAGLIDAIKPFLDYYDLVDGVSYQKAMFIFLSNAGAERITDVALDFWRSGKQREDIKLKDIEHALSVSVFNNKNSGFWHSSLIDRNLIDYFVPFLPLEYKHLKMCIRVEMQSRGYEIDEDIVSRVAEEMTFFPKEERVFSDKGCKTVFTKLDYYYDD

[9] = target: Torsin-1A (Homo sapiens) (UniProt O14656); assay: torsin A mutant lysate binding on microarrays – cell lysate, small-molecule microarray, COS7 lysate, 635/667 nm fluorescence, primary screen (AID 1150); details: COS7 hTOR1A mutant lysate, 635 nm fluorescence, higher = more signal;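 note: score pools 667 nm emission and signal to noise measuring lysate protein binding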
[10] = system: Sonic hedgehog protein (Shh); assay: Sonic hedgehog microarray binding compounds – biochemical, small-molecule microarray, 635/667 nm fluorescence, primary screen (AID 1151); details: 635 nm fluorescence, higher = more signal;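 note: Shh protein binding to compounds spotted on small-molecule microarray slides; score combines spot fluorescence intensity with signal-to-noise across triplicate slides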
[11] = optical density shifts of acrAB sulA E. coli – strain DRC41, OD650, 48 h, E. coli filamentation inducer project, primary screen (AID 1152); details: higher = more signal, called active from +8 up or from −8 down;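 note: E. coli MC1000 strain DRC41 lacking acrAB efflux pump and sulA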
[12] = probe aLefty1 binding on compound microarray – biochemical, small-molecule microarray, 635/667 nm fluorescence, primary screen (AID 1153); details: higher = more signal;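 note: score merges spot fluorescence with signal-to-noise ratio from the scanned slide images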
[13] = plasmodial surface anion channel blockers, osmotic lysis – cell-based, P. falciparum Indochina, OD700, 1 h, primary screen (AID 1154); details: P. falciparum Indochina infected RBC osmotic lysis, higher = more signal, called active from +8 up or from −8 down
[14] = plasmodial surface anion channel blockers, osmotic lysis – cell-based, P. falciparum Indochina, OD700, 2 h, primary screen (AID 1155);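 note: lysis reports solute entry through the parasite surface anion channel PSAC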; details: P. falciparum Indochina infected erythrocytes, higher = more signal, called active from +8 up or from −8 down
[15] = changes in parasitized red cell lysis, either direction – P. falciparum Indochina, OD700, 3 h, PSAC antagonist project, primary screen (AID 1156); details: P. falciparum-infected erythrocytes, osmotic lysis, higher = more signal, called active from +8 up or from −8 down
[16] = plasmodial surface anion channel blockers, osmotic lysis – cell-based, P. falciparum Indochina, OD700, 18 h, primary screen (AID 1157); details: P. falciparum Indochina infected erythrocytes, osmotic lysis OD700, 18 h; higher = more signal, called active from +8 up or from −8 down
[17] = S6 kinase pathway phospho-S6 level changes – cell-based, A549, cytoblot, luminescence, serum-stimulated, primary screen (AID 1158); details: 5 h, higher = more signal;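 note: serum-stimulated A549 lung adenocarcinoma cells; signal is phosphorylated S6 detected by cytoblot immunostaining with HRP secondary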
[18] = target: NADPH oxidase 2 (Homo sapiens) (UniProt P04839); assay: compounds shifting NOX2 Amplex Red fluorescence – cell-based, HEK293-NOX2, PMA-stimulated, NOX inhibitor project, primary screen (AID 1159); details: 45 min, higher = more signal, called active from +8 up or from −8 down; note: test concentration not given here
NADPH oxidase 2 (Homo sapiens), sequence (P04839 whole entry, looked up): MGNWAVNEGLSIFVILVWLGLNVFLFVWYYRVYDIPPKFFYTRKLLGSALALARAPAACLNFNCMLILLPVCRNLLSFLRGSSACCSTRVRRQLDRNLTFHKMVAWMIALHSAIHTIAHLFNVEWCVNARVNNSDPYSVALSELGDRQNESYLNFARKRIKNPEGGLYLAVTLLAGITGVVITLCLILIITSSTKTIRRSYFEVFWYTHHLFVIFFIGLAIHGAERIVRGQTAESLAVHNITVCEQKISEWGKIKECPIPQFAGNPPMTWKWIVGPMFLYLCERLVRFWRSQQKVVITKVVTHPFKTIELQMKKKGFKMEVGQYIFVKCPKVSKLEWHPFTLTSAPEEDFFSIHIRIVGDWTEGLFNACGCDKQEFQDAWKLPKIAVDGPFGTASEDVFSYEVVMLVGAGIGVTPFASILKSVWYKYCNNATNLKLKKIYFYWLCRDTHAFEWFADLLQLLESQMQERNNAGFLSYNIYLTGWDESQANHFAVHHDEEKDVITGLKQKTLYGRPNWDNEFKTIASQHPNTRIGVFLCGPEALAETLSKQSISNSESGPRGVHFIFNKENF

[19] = target: NADPH oxidase 4 (Homo sapiens) (UniProt Q9NPH5); assay: compounds shifting NOX4 Amplex Red fluorescence – cell-based, HEK293-NOX4, tetracycline-induced, NOX inhibitor project, primary screen (AID 1160); details: HEK293-NOX4, Amplex Red H2O2 fluorescence, 45 min; higher = more signal, called active from +8 up or from −8 down
NADPH oxidase 4 (Homo sapiens), sequence (Q9NPH5 whole entry, looked up): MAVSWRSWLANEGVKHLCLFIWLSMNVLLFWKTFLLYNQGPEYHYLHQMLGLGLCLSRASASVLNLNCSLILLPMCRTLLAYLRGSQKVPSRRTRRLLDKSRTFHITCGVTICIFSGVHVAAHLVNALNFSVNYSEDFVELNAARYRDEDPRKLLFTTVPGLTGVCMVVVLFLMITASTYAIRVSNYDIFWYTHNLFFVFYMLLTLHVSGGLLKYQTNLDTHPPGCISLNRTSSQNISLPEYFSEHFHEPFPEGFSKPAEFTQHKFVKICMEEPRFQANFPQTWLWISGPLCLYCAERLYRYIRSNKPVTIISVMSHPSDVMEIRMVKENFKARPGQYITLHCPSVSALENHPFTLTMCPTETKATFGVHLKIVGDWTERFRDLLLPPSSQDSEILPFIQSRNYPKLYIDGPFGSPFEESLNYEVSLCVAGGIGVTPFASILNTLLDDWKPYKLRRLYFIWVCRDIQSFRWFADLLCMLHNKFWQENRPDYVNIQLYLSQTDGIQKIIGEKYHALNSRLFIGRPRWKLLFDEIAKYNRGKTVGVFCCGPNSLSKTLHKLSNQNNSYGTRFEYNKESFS

[20] = target: NADPH oxidase 5 (Homo sapiens) (UniProt Q96PH1); assay: compounds shifting NOX5 Amplex Red fluorescence – cell-based, HEK293-NOX5, NOX inhibitor project, primary screen (AID 1161); details: HEK293-NOX5, ionomycin, 45 min, higher = more signal
NADPH oxidase 5 (Homo sapiens), sequence (Q96PH1 whole entry, looked up): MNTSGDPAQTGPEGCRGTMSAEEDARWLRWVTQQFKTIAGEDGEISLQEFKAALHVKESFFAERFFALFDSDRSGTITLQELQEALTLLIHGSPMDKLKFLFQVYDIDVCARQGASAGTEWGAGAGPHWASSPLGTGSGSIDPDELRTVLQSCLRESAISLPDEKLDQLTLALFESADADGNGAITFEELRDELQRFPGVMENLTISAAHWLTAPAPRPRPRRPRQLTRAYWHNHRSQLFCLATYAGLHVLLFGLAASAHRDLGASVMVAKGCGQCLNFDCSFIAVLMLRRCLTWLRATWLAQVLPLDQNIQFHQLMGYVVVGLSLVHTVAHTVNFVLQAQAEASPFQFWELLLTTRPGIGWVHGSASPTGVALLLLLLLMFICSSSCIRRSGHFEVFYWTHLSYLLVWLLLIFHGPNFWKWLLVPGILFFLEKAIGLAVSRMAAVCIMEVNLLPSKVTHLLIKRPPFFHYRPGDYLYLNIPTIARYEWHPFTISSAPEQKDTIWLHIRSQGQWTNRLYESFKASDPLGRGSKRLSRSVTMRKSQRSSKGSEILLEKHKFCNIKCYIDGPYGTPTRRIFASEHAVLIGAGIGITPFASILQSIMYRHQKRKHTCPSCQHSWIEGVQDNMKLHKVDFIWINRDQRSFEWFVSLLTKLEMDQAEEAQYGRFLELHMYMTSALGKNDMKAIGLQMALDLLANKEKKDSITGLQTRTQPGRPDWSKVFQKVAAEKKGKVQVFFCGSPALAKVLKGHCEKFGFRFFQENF

SMILES	composite z-score [1]	z-score [2]	z-score [3]	z-score [4]	z-score [5]	composite z-score [6]	composite z-score [7]	composite z-score [8]	composite z-score [9]	composite z-score [10]	z-score [11]	composite z-score [12]	z-score [13]	z-score [14]	z-score [15]	z-score [16]	z-score [17]	z-score [18]	z-score [19]	z-score [20]
N#Cc1ccc(C(O)C2C=CC3C(=O)NC(=O)C3N2Nc2ccc(Cl)cc2Cl)cc1 (stereo not given)	-0.0844	0.199 (inactive)	-0.376 (inactive)	0.629 (inactive)	-0.728 (inactive)	0.865	0.104	-0.404	0.0924	-0.855	-1.18 (inactive)	0.243	13.7 (active)	2.42 (inactive)	2.15 (inactive)	1.39 (inactive)	-1.29	-1.23 (inactive)	-5.23 (inactive)	-2.75
C[C@@H]1ON(c2ccc(I)cc2)[C@H](c2cccc(NC(=O)OCC3c4ccccc4-c4ccccc43)c2)[C@H]1C(=O)N1C(=O)OC[C@H]1Cc1ccccc1	0.0217	-0.659 (inactive)	-0.215 (inactive)	2.13 (inactive)	-0.0677 (inactive)	0.226	-0.0893	0.579	-0.0059	0.851	1.26 (inactive)	0.185	-0.261 (inactive)	0.755 (inactive)	0.0181 (inactive)	0.0584 (inactive)	-0.447	-0.143 (inactive)	-2.58 (inactive)	-2.6
O=C1OCCC=C[C@H]2OC34C=CCN(c5ccc6ccccc6c5)C(=O)[C@H]3N(CCO)C(=O)[C@@H]4C12 (stereo not given in full)	-0.457	0.291 (inactive)	-0.663 (inactive)	-0.887 (inactive)	0.463 (inactive)	-0.906	-0.753	-1.41	-0.669	0.116	-0.701 (inactive)	-0.815	0.809 (inactive)	0.791 (inactive)	1.11 (inactive)	0.332 (inactive)	-0.366	1.47 (inactive)	-0.0539 (inactive)	2.41
CC(C)=CCCC(C)=CC(O)C1C=CC2C(=O)NC(=O)C2N1Nc1ccc(Cl)cc1Cl (stereo not given)	0.623	-1.64 (inactive)	-0.815 (inactive)	0.822 (inactive)	0.501 (inactive)	1.26	-0.0035	-0.0743	0.622	0.737	-2.85 (inactive)	0.544	7.58 (inactive)	1.61 (inactive)	-0.519 (inactive)	1.39 (inactive)	-0.498	-1.84 (inactive)	-5.04 (inactive)	-1.53
O=C1[C@@H]2[C@@H](CC(COc3ccccc3)=C([C@H](O)CCc3ccccc3)[C@@H]2CO)C(=O)N1Cc1ccccc1	-0.0252	-2.37 (inactive)	-0.423 (inactive)	4.74 (inactive)	0.831 (inactive)	0.541	-0.274	-0.19	0.167	0.801	0.17 (inactive)	-0.0867	27.8 (active)	21.8 (active)	-0.602 (inactive)	2.05 (inactive)	0.05	-2.32 (inactive)	-0.526 (inactive)	-1.59
Cc1ccc(F)cc1S(=O)(=O)N[C@H]1CCN(Cc2ccc(OC(C)C)cc2)C1	-0.223	-3.11 (inactive)	0.434 (inactive)	1.4 (inactive)	-0.592 (inactive)	-0.48	-0.0963	0.149	-0.0115	1.75	-4.19 (inactive)	-0.241	2.31 (inactive)	0.709 (inactive)	0.183 (inactive)	0.526 (inactive)	-0.227	-1.11 (inactive)	-0.777 (inactive)	-2.37
C=CCNC(=O)[C@H]1[C@@H]2C(=O)O[C@@H](c3ccccc3)[C@@H](c3ccccc3)N2[C@@H](c2ccc(OCCO)cc2)[C@]12C(=O)Nc1ccccc12	-0.159	-1.62 (inactive)	-0.9 (inactive)	0.389 (inactive)	1.1 (inactive)	0.917	-0.244	0.0646	0.841	-0.0035	0.738 (inactive)	1.21	10.1 (active)	1.01 (inactive)	-0.444 (inactive)	0.81 (inactive)	0.0226	1.87 (inactive)	0.841 (inactive)	-0.101
CN(C)CCCCNC(=O)[C@H]1C[C@H]2C(=O)N3CCC[C@H]3C(=O)N2[C@H]1c1cccc(OCCO)c1	-0.202	0.196 (inactive)	-1.17 (inactive)	0.0043 (inactive)	-0.258 (inactive)	1.89	-0.0403	-0.107	0.98	1.17	-0.019 (inactive)	0.517	2.99 (inactive)	0.502 (inactive)	0.348 (inactive)	0.178 (inactive)	-0.0038	0.787 (inactive)	1.37 (inactive)	0.803
